# According to ChEMBL document CHEMBL1961873, “Compounds: GSK PKIS; Assays: Nanosyn kinase panel” (2012):
# Legend:
# [1] = target: Fibroblast growth factor receptor 4 (Homo sapiens) (UniProt P22455); conditions: at 1 µM;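 also: reported figure is the averaged percent inhibition of FGFR4, from the GSK PKIS kinase screening panel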
# [2] = target: Tyrosine-protein kinase Fgr (Homo sapiens) (UniProt P09769); conditions: at 0.1 µM
# [3] = target: Tyrosine-protein kinase Fgr (Homo sapiens) (UniProt P09769); conditions: at 1 µM
# [4] = target: Vascular endothelial growth factor receptor 1 (Homo sapiens) (UniProt P17948); conditions: at 0.1 µM
# [5] = target: Vascular endothelial growth factor receptor 1 (Homo sapiens) (UniProt P17948); conditions: at 1 µM
# [6] = target: Receptor-type tyrosine-protein kinase FLT3 (Homo sapiens) (UniProt P36888); conditions: at 0.1 µM
# [7] = target: Receptor-type tyrosine-protein kinase FLT3 (Homo sapiens) (UniProt P36888); conditions: at 1 µM
# [8] = tested on: T1, Receptor-type tyrosine-protein kinase FLT3 (Homo sapiens), P36888 [D835Y]; conditions: at 0.1 µM
# T1 sequence (whole entry): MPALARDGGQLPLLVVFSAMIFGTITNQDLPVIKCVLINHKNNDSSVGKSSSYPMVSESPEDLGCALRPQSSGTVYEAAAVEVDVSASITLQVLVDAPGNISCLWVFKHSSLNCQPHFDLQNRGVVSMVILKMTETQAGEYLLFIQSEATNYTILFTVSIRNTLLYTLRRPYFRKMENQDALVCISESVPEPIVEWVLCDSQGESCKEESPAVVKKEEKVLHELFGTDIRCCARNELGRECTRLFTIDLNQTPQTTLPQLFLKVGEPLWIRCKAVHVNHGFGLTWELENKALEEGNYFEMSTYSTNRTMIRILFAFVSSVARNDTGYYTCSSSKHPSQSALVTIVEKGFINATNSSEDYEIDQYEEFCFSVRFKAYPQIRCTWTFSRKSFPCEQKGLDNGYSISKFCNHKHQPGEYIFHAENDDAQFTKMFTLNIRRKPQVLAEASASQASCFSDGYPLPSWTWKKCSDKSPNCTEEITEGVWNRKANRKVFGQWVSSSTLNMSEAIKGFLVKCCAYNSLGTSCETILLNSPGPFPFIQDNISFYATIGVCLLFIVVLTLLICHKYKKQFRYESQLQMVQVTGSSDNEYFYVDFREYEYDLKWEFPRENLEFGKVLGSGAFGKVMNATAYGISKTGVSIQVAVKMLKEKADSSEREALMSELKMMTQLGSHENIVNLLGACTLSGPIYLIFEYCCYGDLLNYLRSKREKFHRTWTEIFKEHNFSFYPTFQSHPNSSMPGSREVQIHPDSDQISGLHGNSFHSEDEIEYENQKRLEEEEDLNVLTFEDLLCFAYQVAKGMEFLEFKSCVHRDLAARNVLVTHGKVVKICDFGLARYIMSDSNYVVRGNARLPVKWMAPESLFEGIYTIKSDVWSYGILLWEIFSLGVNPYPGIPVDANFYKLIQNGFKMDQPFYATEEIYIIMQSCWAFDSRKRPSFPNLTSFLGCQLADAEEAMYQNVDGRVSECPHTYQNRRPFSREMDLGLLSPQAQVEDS
# [9] = target: Non-receptor tyrosine-protein kinase TYK2 (Homo sapiens) (UniProt P29597); conditions: at 1 µM;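 also: values are mean percent inhibition of TYK2 kinase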
# [10] = target: T2, Tyrosine-protein kinase receptor TYRO3 (Homo sapiens) (UniProt Q06418); conditions: at 0.1 µM
# T2 sequence (whole entry): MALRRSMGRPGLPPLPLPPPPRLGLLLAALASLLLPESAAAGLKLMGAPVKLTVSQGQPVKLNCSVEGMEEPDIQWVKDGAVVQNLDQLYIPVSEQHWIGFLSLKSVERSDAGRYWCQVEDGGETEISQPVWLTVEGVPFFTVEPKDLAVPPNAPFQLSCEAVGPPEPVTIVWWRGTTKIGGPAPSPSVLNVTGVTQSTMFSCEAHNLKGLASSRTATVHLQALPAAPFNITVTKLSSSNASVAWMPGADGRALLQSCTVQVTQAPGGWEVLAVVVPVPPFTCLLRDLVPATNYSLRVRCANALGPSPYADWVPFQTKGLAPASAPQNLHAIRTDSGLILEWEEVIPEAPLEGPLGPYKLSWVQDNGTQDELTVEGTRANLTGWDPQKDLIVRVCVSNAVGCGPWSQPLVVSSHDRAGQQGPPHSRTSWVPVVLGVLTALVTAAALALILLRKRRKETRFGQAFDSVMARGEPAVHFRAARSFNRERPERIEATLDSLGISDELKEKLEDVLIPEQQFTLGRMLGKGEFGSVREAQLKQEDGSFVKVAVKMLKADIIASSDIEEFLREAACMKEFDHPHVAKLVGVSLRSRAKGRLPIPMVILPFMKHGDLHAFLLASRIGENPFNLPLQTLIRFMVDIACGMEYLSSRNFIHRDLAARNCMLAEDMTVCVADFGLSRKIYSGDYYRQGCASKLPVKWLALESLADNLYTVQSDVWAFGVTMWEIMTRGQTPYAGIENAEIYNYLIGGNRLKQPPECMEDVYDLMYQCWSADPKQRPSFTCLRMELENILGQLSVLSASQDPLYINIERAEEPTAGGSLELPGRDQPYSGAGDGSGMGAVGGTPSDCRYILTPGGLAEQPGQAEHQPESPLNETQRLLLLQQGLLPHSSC
# [11] = target: T2, Tyrosine-protein kinase receptor TYRO3 (Homo sapiens); conditions: at 1 µM
# [12] = target: Tyrosine-protein kinase Yes (Homo sapiens) (UniProt P07947); conditions: at 0.1 µM
# [13] = target: Tyrosine-protein kinase Yes (Homo sapiens) (UniProt P07947); conditions: at 1 µM
# [14] = target: T3, Tyrosine-protein kinase ZAP-70 (Homo sapiens) (UniProt P43403); conditions: at 0.1 µM
# T3 sequence (whole entry): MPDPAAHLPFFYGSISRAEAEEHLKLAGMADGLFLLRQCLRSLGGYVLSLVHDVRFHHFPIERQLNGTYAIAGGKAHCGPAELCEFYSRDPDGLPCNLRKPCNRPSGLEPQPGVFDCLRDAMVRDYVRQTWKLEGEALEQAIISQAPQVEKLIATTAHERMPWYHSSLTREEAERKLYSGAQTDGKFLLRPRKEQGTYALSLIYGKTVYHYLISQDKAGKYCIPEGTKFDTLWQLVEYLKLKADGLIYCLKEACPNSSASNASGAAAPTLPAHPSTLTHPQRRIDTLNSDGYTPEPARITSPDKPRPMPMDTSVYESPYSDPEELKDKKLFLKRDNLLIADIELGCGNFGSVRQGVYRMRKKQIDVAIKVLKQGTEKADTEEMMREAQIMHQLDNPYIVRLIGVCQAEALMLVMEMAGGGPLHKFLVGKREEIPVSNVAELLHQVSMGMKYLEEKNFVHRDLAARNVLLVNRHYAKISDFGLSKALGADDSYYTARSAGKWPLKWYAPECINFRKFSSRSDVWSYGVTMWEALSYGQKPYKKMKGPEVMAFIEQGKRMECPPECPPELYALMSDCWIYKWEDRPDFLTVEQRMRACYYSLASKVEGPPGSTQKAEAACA
# [15] = target: T3, Tyrosine-protein kinase ZAP-70 (Homo sapiens); conditions: at 1 µM
# [16] = target: Serine/threonine-protein kinase B-raf (Homo sapiens) (UniProt P15056); conditions: at 0.1 µM
# [17] = target: Serine/threonine-protein kinase B-raf (Homo sapiens) (UniProt P15056); conditions: at 1 µM
# [18] = tested on: Serine/threonine-protein kinase B-raf (Homo sapiens), P15056 [V600E]; conditions: at 0.1 µM
# [19] = tested on: Serine/threonine-protein kinase B-raf (Homo sapiens), P15056 [V600E]; conditions: at 1 µM
# [20] = target: RAF proto-oncogene serine/threonine-protein kinase (Homo sapiens) (UniProt P04049); conditions: at 0.1 µM;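 also: values are mean CRAF kinase inhibition from profiling of the GSK Published Kinase Inhibitor Set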
# RAF proto-oncogene serine/threonine-protein kinase (Homo sapiens), sequence (P04049 whole entry): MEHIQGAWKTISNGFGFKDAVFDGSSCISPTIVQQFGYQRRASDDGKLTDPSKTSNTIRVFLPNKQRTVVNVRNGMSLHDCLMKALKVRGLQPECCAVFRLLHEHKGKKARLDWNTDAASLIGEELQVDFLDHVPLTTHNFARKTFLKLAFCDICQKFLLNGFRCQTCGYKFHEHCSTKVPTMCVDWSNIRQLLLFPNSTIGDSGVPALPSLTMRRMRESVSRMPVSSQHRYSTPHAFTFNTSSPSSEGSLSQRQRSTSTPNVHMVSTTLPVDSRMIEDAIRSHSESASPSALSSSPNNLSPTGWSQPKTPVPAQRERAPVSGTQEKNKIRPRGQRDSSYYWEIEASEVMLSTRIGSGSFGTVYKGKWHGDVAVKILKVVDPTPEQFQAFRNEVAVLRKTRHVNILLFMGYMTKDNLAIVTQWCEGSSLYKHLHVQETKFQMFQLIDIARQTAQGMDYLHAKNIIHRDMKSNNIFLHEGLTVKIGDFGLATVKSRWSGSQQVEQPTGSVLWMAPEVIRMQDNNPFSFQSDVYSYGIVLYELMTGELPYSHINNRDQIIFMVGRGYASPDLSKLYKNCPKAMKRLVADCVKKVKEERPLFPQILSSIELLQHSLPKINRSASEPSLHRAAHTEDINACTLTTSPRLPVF
# Non-receptor tyrosine-protein kinase TYK2 (Homo sapiens), sequence (P29597 whole entry): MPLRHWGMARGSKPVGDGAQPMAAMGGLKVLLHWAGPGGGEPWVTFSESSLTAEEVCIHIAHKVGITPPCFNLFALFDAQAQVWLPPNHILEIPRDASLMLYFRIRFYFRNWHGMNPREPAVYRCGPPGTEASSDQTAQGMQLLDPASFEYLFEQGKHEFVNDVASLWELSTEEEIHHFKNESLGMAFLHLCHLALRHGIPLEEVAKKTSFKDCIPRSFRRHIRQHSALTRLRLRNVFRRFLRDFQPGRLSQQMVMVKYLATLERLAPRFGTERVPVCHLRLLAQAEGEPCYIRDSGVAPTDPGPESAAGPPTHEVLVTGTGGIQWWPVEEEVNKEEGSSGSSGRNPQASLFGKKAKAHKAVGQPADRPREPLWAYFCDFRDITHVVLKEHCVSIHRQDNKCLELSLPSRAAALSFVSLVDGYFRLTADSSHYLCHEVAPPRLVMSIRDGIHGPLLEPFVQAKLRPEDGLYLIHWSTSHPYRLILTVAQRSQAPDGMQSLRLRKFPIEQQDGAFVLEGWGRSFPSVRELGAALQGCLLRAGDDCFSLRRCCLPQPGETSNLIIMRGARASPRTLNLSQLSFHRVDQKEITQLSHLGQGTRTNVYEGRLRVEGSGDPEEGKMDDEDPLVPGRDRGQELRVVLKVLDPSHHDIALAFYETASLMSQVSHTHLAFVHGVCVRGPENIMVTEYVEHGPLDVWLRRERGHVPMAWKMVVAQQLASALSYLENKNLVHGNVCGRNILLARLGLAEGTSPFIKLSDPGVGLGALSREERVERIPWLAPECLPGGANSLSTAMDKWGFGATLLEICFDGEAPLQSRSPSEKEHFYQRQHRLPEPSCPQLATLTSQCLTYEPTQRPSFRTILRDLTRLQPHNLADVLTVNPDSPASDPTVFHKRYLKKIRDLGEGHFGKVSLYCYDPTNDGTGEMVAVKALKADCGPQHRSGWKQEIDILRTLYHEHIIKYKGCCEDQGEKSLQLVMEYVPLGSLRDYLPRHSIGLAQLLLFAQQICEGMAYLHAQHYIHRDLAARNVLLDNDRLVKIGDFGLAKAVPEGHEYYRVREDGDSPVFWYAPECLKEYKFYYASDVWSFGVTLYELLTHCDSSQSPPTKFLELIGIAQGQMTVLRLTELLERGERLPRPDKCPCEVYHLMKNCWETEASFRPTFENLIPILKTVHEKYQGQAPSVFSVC
# Serine/threonine-protein kinase B-raf (Homo sapiens), P15056 [V600E], sequence (P15056 whole entry V600E): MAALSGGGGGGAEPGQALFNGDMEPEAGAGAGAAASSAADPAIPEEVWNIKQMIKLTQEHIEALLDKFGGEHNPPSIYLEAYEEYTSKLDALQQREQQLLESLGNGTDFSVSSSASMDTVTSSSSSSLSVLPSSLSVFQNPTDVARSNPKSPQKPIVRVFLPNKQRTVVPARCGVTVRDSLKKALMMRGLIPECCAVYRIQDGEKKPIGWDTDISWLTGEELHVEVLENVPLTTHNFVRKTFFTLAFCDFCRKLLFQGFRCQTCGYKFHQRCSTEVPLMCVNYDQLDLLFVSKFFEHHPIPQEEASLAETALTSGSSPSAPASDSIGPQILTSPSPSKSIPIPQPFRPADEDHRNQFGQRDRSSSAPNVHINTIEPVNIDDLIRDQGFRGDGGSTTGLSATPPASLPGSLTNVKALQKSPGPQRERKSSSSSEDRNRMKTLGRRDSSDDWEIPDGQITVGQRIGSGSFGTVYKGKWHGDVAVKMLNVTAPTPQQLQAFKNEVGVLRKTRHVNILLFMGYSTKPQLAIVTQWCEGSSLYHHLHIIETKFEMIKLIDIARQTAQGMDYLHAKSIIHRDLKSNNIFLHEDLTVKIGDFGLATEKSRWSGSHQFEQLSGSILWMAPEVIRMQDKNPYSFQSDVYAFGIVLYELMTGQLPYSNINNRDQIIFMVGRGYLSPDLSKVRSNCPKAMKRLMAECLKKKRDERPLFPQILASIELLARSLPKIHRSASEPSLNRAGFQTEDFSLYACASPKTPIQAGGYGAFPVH
# Vascular endothelial growth factor receptor 1 (Homo sapiens), sequence (P17948 whole entry): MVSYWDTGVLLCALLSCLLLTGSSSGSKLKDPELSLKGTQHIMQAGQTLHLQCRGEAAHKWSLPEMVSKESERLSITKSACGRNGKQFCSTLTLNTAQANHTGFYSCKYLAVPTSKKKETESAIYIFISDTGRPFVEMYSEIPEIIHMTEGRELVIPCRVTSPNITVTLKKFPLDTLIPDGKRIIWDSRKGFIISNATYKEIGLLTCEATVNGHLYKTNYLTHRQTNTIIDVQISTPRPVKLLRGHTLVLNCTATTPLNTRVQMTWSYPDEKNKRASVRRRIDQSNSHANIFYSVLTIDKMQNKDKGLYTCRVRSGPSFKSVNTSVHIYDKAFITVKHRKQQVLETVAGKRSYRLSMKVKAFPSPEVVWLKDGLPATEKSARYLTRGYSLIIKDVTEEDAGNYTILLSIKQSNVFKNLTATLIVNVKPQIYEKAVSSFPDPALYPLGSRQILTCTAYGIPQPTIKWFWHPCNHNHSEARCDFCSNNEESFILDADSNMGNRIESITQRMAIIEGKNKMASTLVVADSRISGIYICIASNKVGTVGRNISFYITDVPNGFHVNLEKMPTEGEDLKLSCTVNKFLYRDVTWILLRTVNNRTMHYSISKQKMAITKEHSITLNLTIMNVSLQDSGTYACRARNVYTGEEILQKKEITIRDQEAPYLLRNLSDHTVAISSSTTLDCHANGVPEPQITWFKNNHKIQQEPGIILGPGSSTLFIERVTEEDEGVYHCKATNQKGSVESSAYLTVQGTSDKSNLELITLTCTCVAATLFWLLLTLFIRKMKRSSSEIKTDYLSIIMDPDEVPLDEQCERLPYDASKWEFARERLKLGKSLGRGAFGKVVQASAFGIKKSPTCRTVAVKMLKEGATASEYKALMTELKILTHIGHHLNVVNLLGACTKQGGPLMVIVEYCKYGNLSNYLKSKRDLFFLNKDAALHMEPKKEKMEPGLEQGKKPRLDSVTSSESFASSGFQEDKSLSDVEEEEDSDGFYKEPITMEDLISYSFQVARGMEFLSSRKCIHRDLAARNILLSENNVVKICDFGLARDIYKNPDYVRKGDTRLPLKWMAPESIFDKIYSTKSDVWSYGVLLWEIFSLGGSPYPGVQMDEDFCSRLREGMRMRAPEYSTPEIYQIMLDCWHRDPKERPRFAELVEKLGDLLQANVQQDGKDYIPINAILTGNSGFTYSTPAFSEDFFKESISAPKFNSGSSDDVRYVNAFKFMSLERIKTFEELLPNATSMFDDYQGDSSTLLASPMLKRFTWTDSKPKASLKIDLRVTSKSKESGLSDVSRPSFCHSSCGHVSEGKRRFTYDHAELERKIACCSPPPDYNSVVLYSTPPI
# Tyrosine-protein kinase Fgr (Homo sapiens), sequence (P09769 2-529 limits assumed): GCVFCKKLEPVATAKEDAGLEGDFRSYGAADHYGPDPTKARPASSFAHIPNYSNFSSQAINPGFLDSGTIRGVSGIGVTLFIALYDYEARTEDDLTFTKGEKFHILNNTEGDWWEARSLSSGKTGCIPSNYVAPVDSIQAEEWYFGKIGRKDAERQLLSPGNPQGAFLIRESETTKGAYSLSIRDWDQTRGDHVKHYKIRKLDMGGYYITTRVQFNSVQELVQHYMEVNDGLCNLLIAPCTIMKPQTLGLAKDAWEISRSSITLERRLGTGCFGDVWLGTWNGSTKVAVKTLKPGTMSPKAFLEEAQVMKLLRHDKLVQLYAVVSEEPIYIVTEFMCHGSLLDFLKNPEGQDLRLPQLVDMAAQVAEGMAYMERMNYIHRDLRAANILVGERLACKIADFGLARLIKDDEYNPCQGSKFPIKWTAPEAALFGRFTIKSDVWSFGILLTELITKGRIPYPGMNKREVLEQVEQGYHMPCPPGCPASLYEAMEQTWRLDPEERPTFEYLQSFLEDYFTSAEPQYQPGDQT
# Serine/threonine-protein kinase B-raf (Homo sapiens), sequence (P15056 whole entry): as the sequence (P15056 whole entry V600E) above, with E600V counted along it
# Tyrosine-protein kinase Yes (Homo sapiens), sequence (P07947 2-543 limits assumed): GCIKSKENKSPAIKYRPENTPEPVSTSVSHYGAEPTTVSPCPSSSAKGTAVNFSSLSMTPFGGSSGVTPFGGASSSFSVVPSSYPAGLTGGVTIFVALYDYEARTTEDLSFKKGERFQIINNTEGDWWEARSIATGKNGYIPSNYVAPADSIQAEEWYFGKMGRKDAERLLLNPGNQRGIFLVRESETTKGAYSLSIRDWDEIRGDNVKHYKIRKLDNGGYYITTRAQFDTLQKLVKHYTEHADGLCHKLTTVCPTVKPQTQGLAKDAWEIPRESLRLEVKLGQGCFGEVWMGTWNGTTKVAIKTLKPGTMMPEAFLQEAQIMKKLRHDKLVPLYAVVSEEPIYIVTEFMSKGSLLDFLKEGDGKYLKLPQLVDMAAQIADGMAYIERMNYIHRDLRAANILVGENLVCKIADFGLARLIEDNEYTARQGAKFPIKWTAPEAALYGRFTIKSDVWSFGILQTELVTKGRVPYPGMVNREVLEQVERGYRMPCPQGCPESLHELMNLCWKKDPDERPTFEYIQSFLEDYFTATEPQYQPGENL
SMILES,inhibition [1],inhibition [2],inhibition [3],inhibition [4],inhibition [5],inhibition [6],inhibition [7],inhibition [8],inhibition [9],inhibition [10],inhibition [11],inhibition [12],inhibition [13],inhibition [14],inhibition [15],inhibition [16],inhibition [17],inhibition [18],inhibition [19],inhibition [20]
CC(=O)Nc1cccc(C#Cc2cncnc2Nc2ccc(OCc3cccc(F)c3)c(Cl)c2)c1,1.74%,2.84%,9.6%,2.19%,3.25%,2.59%,2.38%,-3.37%,0.26%,3.62%,0.81%,1.2%,1.7%,3.59%,6.95%,1.95%,1.44%,1.85%,2.03%,2.77%
c1cc(-c2cnn3nc(N4CCOCC4)ccc23)nc(NC2CC2)n1,1.73%,3.22%,8.79%,3.82%,8.82%,4.34%,17.2%,7.24%,-4.59%,-0.77%,2.97%,0.8%,0.73%,-5.37%,-0.37%,6.23%,11.5%,3.6%,9.04%,1.78%
COC(=O)Nc1nc2ccc(Oc3ccc(NC(=O)Nc4cccc(Cl)c4)cc3)cc2[nH]1,-0.03%,2.28%,4.23%,28.6%,56.8%,21.1%,57.2%,-4.92%,-0.96%,3.45%,11%,0.67%,2.42%,0.78%,2.42%,6.07%,17.1%,6.79%,15.1%,-4.01%
CCn1c(-c2nonc2N)nc2c(C#CC(C)(C)O)nc(OC[C@H](N)c3ccccc3)cc21,2.04%,0.69%,5.54%,6.07%,30.4%,2.64%,2.43%,-0.59%,-3.88%,0.23%,1.88%,2.49%,7.77%,0.59%,-2.5%,1.18%,5.43%,1.68%,2.41%,-2.29%
CC(=O)NCc1cccc(C#Cc2cncnc2Nc2ccc(OCc3cccc(F)c3)c(Cl)c2)c1,-0.23%,-0.22%,4.83%,-0.55%,0.27%,0.26%,-1.41%,-0.58%,2.95%,1.2%,0.4%,0.55%,6.04%,-1.79%,2.22%,1.06%,1.33%,3.3%,0.73%,4.54%
Fc1ccc(-c2nn3ncccc3c2-c2ccnc(Nc3ccc4c(c3)OCCO4)n2)cc1,3.32%,68.2%,84%,7.67%,30.8%,2.79%,6.52%,-1.97%,-3.36%,5.85%,24.8%,86.3%,96.6%,3.1%,3.06%,11.6%,25.9%,11.6%,21.5%,0.23%
CCNC(=O)O[C@H]1CN[C@H](C#Cc2cc3ncnc(Nc4ccc(OCc5cccc(F)c5)c(Cl)c4)c3s2)C1,-0.06%,1.28%,1.88%,2.51%,1.26%,2.06%,2.34%,3.08%,-3.06%,2.91%,1.4%,1.68%,-0.6%,-3.39%,-3.28%,4.28%,4.49%,2.44%,2.23%,-0.64%
O=C(Nc1n[nH]c2cc(-c3ccc(F)cc3)ccc12)C1CC1,1.06%,1.35%,9.07%,-0.63%,0.79%,1.99%,3.69%,-0.06%,-3.58%,4%,13.5%,1.98%,6.64%,1.71%,3.64%,4.3%,5.73%,4.48%,5.12%,1.6%
CS(=O)(=O)CCNCc1ccc(-c2ccc3ncnc(Nc4ccc(OCc5ccccc5)c(C(F)(F)F)c4)c3c2)o1,2.14%,1.98%,4.93%,1.28%,0.39%,3.55%,2.04%,-8.47%,-3.76%,5.89%,6.25%,2.85%,7.92%,0.47%,2.41%,5.9%,4.19%,3.97%,3%,1.81%
COc1ccc(CNC(=O)c2ccc(-c3cc(-c4nnc(C)o4)ccc3C)cc2)cc1,3.73%,8.93%,6.92%,-0.52%,-0.47%,0.57%,-0.2%,-2.79%,1.88%,1.4%,4.48%,-0.74%,7.13%,2.69%,2.94%,0.94%,-0.29%,1.06%,1.01%,1.48%
COC(=O)Nc1nc2ccc(S(=O)(=O)c3ccc(NC(=O)Nc4cc(C(F)(F)F)ccc4F)cc3)cc2[nH]1,0.83%,0.25%,6.79%,0.68%,-0.67%,-0.31%,3.96%,-2.76%,0.09%,0.25%,2.45%,1.97%,-2.4%,2.44%,3.21%,3.07%,3.12%,3.61%,4.39%,-1.21%
c1ccc(COc2ccc(Nc3ncnc4ccc(-c5ccco5)cc34)cc2)cc1,0.84%,3.1%,7.56%,-2.31%,-0.13%,0.33%,3.12%,-0.59%,-2.46%,0.34%,1.86%,3.28%,13.1%,-2.15%,0.17%,1.52%,1.99%,2.01%,3.23%,11.2%
COc1ccc(-c2cc3c(N)ncnc3o2)cc1,-1.73%,1.49%,7.14%,-0.2%,0.12%,-0.73%,-0.84%,-4.44%,3.74%,-0.51%,2.56%,0.83%,6.69%,-2.99%,-0.14%,-1.18%,-0.19%,-0.23%,1.67%,1.23%
